Data taken from PubChem BioAssay (NCI).
The panel holds about 79,000 compounds, 15% with a hit somewhere; the sample as a whole holds those more often. Active and inactive are the calls of the source. Cut-off read from the data, not from the text of the source: active = growth inhibition above about 70%; inactive = the rest.

Key:
[1] = NCI Yeast Anticancer Drug Screen. Data for the rad52 strain (AID 147);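 note: 0% = growth of vehicle-treated control cultures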; details: S. cerevisiae rad52 mutant growth inhibition, stronger effect = higher value
Procedure, shortened: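 Here a repair-compromised yeast strain receives each compound; its growth is then quantified and normalised to vehicle-only controls.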

[2] = NCI Yeast Anticancer Drug Screen. Data for the wt1 strain (AID 149);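 note: 0% = growth of vehicle-treated wt1 cultures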; details: S. cerevisiae wt1 strain (SPY 50644) growth inhibition, stronger effect = higher value
Procedure, shortened: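 wt1 strain grown with compound or vehicle; inhibition taken from the growth difference.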

[3] = NCI Yeast Anticancer Drug Screen. Data for the rad50EPP+ strain (AID 151);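 note: 0% = growth of vehicle-treated control cultures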; details: S. cerevisiae rad50 mutant strain, stronger effect = higher value
Procedure, shortened: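 Read-out is yeast growth inhibition relative to vehicle; cells used were the rad50EPP+ strain.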

[4] = NCI Yeast Anticancer Drug Screen. Data for the rad50 strain (AID 155);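 note: 0% = growth of vehicle-only cultures of the same strain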; details: S. cerevisiae rad50 strain growth inhibition, stronger effect = higher value
Procedure, shortened: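 DNA repair mutant yeast, compound exposure, growth read-out; inhibition is taken relative to vehicle.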

[5] = NCI Yeast Anticancer Drug Screen. Data for the mec2-1 strain (AID 157); details: S. cerevisiae mec2-1 strain, stronger effect = higher value
Procedure, shortened: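 Using mec2-1 yeast: add compound, measure growth, express inhibition versus vehicle-treated cultures.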

[6] = NCI Yeast Anticancer Drug Screen. Data for the rad14 strain (AID 159);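 note: 0% = growth of vehicle-treated control cultures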; details: S. cerevisiae rad14 strain growth inhibition, stronger effect = higher value
Procedure, shortened: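 DNA repair-defective yeast, compound-exposed; % growth inhibition derived by comparison with vehicle-treated controls.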

[7] = NCI Yeast Anticancer Drug Screen. Data for the sgs1 mgt1 strain (AID 161);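 note: 0% = growth of cultures given vehicle only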; details: S. cerevisiae sgs1 mgt1 strain, stronger effect = higher value
Procedure, shortened: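 Percent growth inhibition was derived by comparing compound-exposed mutant yeast with vehicle-exposed cultures. The strain carries alterations in DNA damage repair.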

[8] = NCI Yeast Anticancer Drug Screen. Data for the CLN2oe strain (AID 163);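 note: 0% = growth of vehicle-only control cultures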; details: S. cerevisiae CLN2oe strain, stronger effect = higher value
Procedure, shortened: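 Whole-cell yeast growth assay. A strain engineered for altered cell-cycle control received compound, and inhibition relative to vehicle-treated cultures was recorded.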

[9] = NCI Yeast Anticancer Drug Screen. Data for the cln2 rad14 strain (AID 165);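 note: 0% = growth equal to vehicle treated cultures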; details: S. cerevisiae cln2 rad14 strain, stronger effect = higher value
Procedure, shortened: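 Yeast strain cln2 rad14, bearing defects in cell cycle control and DNA repair, serves as the test system; values reflect growth inhibition compared with vehicle.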

[10] = NCI Yeast Anticancer Drug Screen. Data for the bub3 strain (AID 167); details: S. cerevisiae bub3 mutant strain, stronger effect = higher value
Procedure, shortened: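 In this screen, a yeast mutant lacking normal mitotic checkpoint function is challenged with compound. Relative growth versus vehicle gives the inhibition value.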

[11] = NCI Yeast Anticancer Drug Screen. Data for the wt2 strain (AID 169);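 note: 0% = growth of vehicle-treated yeast cultures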; details: S. cerevisiae wt2 strain growth inhibition, stronger effect = higher value
Procedure, shortened: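 Treated yeast vs. vehicle-treated yeast: growth inhibition determined.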

[12] = NCI Yeast Anticancer Drug Screen. Data for the mlh1 strain (AID 171);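 note: 0% = growth of vehicle-treated control cultures of the same strain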; details: S. cerevisiae mlh1 strain growth inhibition, stronger effect = higher value
Procedure, shortened: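 A yeast strain with a defined genetic lesion serves as the test organism. Cultures receive compound or vehicle, and growth is measured.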

[13] = NCI Yeast Anticancer Drug Screen. Data for the sgs1 strain (AID 173);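 note: 0% = growth of vehicle-only control cultures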; details: S. cerevisiae sgs1 mutant, stronger effect = higher value
Procedure, shortened: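 A genetically defined yeast mutant is incubated with the test compound, and its growth is compared to that of the same strain given vehicle.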

[14] = NCI Yeast Anticancer Drug Screen. Data for the mlh1 rad18 strain (AID 175); details: S. cerevisiae mlh1 rad18 strain growth inhibition, stronger effect = higher value
Procedure, shortened: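 Steps: expose repair-defective yeast to compound; measure growth; express inhibition against vehicle-treated controls.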

[15] = NCI Yeast Anticancer Drug Screen. Data for the rad18 strain (AID 177); details: S. cerevisiae rad18 mutant growth inhibition, stronger effect = higher value
Procedure, shortened: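 Measured value is growth inhibition of a yeast strain bearing a DNA repair alteration, referenced to vehicle-treated cells.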

[16] = at 5.0 µM (retest, dose inferred, filed as 0.5)
[17] = at 50.0 µM (retest, dose inferred, filed as 5.0)

Measured: growth inhibition

Nc1ccc2c(c1)sc1ccccc12
inactive: [1]; at 1.2 µM -3% | [1]; at 3.7 µM 2% | [1]; at 11.0 µM 3% | [1]; at 33.0 µM 30% | [2]; at 1.2 µM -5% | [2]; at 3.7 µM -7% | [2]; at 11.0 µM -10% | [2]; at 33.0 µM -11% | [3]; at 1.2 µM 1% | [3]; at 3.7 µM 13% | [3]; at 11.0 µM 38% | [4]; at 1.2 µM -20% | [4]; at 3.7 µM -1% | [4]; [16] -153% | [4]; at 11.0 µM 9% | [4]; at 33.0 µM 46% | [4]; [17] 54% | [5]; at 1.2 µM 1% | [5]; at 3.7 µM 0% | [5]; [16] -52% | [5]; at 11.0 µM -6% | [5]; at 33.0 µM 4% | [5]; [17] -24% | [5]; at 50.0 µM 33% | [6]; at 1.2 µM -3% | [6]; at 3.7 µM -6% | [6]; at 11.0 µM -1% | [6]; at 33.0 µM 15% | [7]; [16] -68% | [7]; [17] 40% | [7]; at 50.0 µM 63.1% | [8]; at 1.2 µM -2% | [8]; at 3.7 µM -5% | [8]; at 11.0 µM -3% | [8]; at 33.0 µM -5% | [9]; [16] -60% | [9]; [17] -50% | [9]; at 50.0 µM -13.4% | [10]; at 1.2 µM -6% | [10]; at 3.7 µM -4% | [10]; [16] -59% | [10]; at 11.0 µM 3% | [10]; at 33.0 µM 18% | [10]; [17] 40% | [11]; at 1.2 µM -1% | [11]; at 3.7 µM -2% | [11]; at 11.0 µM -4% | [11]; at 33.0 µM 0% | [12]; at 1.2 µM 9% | [12]; at 3.7 µM -4% | [12]; at 11.0 µM -5% | [12]; at 33.0 µM 21% | [13]; at 1.2 µM -1% | [13]; at 3.7 µM -1% | [13]; at 11.0 µM -2% | [13]; at 33.0 µM 46% | [14]; [16] -122% | [14]; [17] 38% | [15]; at 1.2 µM 0% | [15]; at 3.7 µM 6% | [15]; at 11.0 µM 27% | [15]; at 33.0 µM 56%
active: [1]; at 100.0 µM 99% | [2]; at 100.0 µM 99% | [3]; at 33.0 µM 89% | [3]; at 100.0 µM 98% | [4]; at 50.0 µM 85.4% | [4]; at 100.0 µM 99% | [5]; at 100.0 µM 99% | [6]; at 100.0 µM 98% | [8]; at 100.0 µM 95% | [10]; at 50.0 µM 92.5% | [10]; at 100.0 µM 99% | [11]; at 100.0 µM 99% | [12]; at 100.0 µM 99% | [13]; at 100.0 µM 99% | [14]; at 50.0 µM 94.2% | [15]; at 100.0 µM 99%
